PubChem BioAssay (NCATS)
Inconclusive results are not listed. The source made the active and inactive calls. Calls follow the shape of the dose curve; as a rule, active = well fitted inhibition curve with a large enough effect; inconclusive = small, poorly fitted or top-dose-only effect; inactive = flat fitted curve, though single readings scatter.

Tested on: CP238
Assay: qHTS profiling for inhibitors of Plasmodium falciparum proliferation (AID 504749); also: nearly all actives have a fitted effect of over 60% in size;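 as to activity, negative = inhibition: 0% = DMSO vehicle and full inhibition = artemisinin control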
Conditions: P. falciparum in erythrocytes, SYBR Green DNA, 72 h; series mostly up to 28.7 µM; activity, negative = inhibition: at the top concentration
Outline: (§1)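 Fluorescence of SYBR Green-bound parasite DNA, read at 485/535 nm, served as the growth measure. Infected erythrocytes were cultured with compound 72 h; artemisinin (0.29 uM) and DMSO wells defined the normalization range.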
Potency is read from the fitted curve at half-maximal effect.

| SMILES | activity, negative = inhibition | Potency |
| --- | --- | --- |
| CN1CCN(C2Cc3ccccc3Sc3ccc(Cl)cc32)CC1 (configuration not stated) | -21.3% (inactive) |  |
| Cc1cc2c(cc1S(N)(=O)=O)S(=O)(=O)CCC2 | 6.81% [at 12.8 µM] (inactive) |  |
| CCOc1nc2cccc(C(=O)O)c2n1Cc1ccc(-c2ccccc2-c2nn[nH]n2)cc1 | -13.9% (inactive) |  |
| NC1CCN(c2cccc(Cl)n2)CC1 | -21.7% (inactive) |  |
| CNC(=O)Oc1ccc2c(c1)[C@]1(C)CCN(C)[C@@H]1N2C |  | 1.78 µM (active) |
| CCOC(CN1CCN(CC(C)C(=O)c2ccccc2)CC1)c1ccccc1 (configuration not stated) | -22% (inactive) |  |
| CCCc1c(OCCCCc2nn[nH]n2)ccc(C(C)=O)c1O | -11.5% (inactive) |  |
| CCCCN1CCCC[C@H]1C(=O)Nc1c(C)cccc1C | -13.8% (inactive) |  |
| CC(CN1c2ccccc2Sc2ccccc21)N(C)C (configuration not stated) | 5.75% (inactive) |  |
| O=C1NS(=O)(=O)c2ccccc21 | 9.59% (inactive) |  |
| Cc1cc(N)c2ccccc2[n+]1CCCCCCCCCC[n+]1c(C)cc(N)c2ccccc21 |  | 0.282 µM (active) |
| [Cl][In]([Cl])[Cl] | -10.5% (inactive) |  |
| CCCCOc1cc(C(=O)OCCN(CC)CC)ccc1N | 3.32% [at 12.8 µM] (inactive) |  |

Tested on: CP247
Assay: as above
Conditions: P. falciparum in erythrocytes, SYBR Green DNA, 72 h; series mostly up to 28.7 µM; activity, negative = inhibition: at the top concentration
Outline: as §1

| SMILES | activity, negative = inhibition | Potency |
| --- | --- | --- |
| CN1CCN(C2Cc3ccccc3Sc3ccc(Cl)cc32)CC1 (configuration not stated) | -23.9% (inactive) |  |
| Cc1cc2c(cc1S(N)(=O)=O)S(=O)(=O)CCC2 | 6.51% [at 12.8 µM] (inactive) |  |
| CCOc1nc2cccc(C(=O)O)c2n1Cc1ccc(-c2ccccc2-c2nn[nH]n2)cc1 | -29.7% (inactive) |  |
| NC1CCN(c2cccc(Cl)n2)CC1 | -23.7% (inactive) |  |
| CNC(=O)Oc1ccc2c(c1)[C@]1(C)CCN(C)[C@@H]1N2C |  | 1.58 µM (active) |
| CCN(CC)CCNC(C(=O)OCCC(C)C)c1ccccc1 (configuration not stated) | -28.5% (inactive) |  |
| CCCCN1CCCC[C@H]1C(=O)Nc1c(C)cccc1C | -23.2% (inactive) |  |
| COc1ccc2[nH]c(S(=O)Cc3ncc(C)c(OC)c3C)nc2n1 (configuration not stated) |  | 11.2 µM (active) |
| CN1CCCCC1CCN1c2ccccc2Sc2ccc(S(C)=O)cc21 (configuration not stated) | -23.3% (inactive) |  |
| c1ccc(CN(CC2=NCCN2)c2ccccc2)cc1 | -24.7% (inactive) |  |
| CC(CN1c2ccccc2Sc2ccccc21)N(C)C (configuration not stated) | 7.91% (inactive) |  |
| O=C1NS(=O)(=O)c2ccccc21 | 2.65% (inactive) |  |
| CN(C)CCCN1c2ccccc2Sc2ccc(Cl)cc21 | -29.5% (inactive) |  |
| Cc1cc(N)c2ccccc2[n+]1CCCCCCCCCC[n+]1c(C)cc(N)c2ccccc21 |  | 1.58 µM (active) |
| CCCCOc1cc(C(=O)OCCN(CC)CC)ccc1N | 8.31% [at 12.8 µM] (inactive) |  |
| CN(C)CCN(Cc1ccccc1)c1ccccn1 | -26.5% (inactive) |  |
| Oc1ccc(C(O)CNCCCCCCNCC(O)c2ccc(O)c(O)c2)cc1O (configuration not stated) |  | 11.2 µM (active) |
| OCCN1CCN(CCCN2c3ccccc3Sc3ccc(Cl)cc32)CC1 |  | 2.51 µM (active) |
| CNCCCC1c2ccccc2C=Cc2ccccc21 | -17.8% [at 12.8 µM] (inactive) |  |
